What all share (assay): qHTS profiling for inhibitors of Plasmodium falciparum proliferation (AID 504749); further: nearly all actives have a fitted effect of over 60% in size
What all share (details): P. falciparum in erythrocytes, SYBR Green DNA, 72 h; series mostly up to 28.7 µM
For orientation: In qHTS, concentration-response curves come from the screen itself.

The subject of one assay is C2A. In a few lines:
(§1)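 Fluorescence of SYBR Green-bound parasite DNA, read at 485/535 nm, served as the growth measure. Infected erythrocytes were cultured with compound 72 h; artemisinin (0.29 uM) and DMSO wells defined the normalization range.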

The test system of the next assay is CP185. The method in brief:
as §1

For another assay, the system named is CP191. In a few lines:
as §1

Another assay has as its system CP192. In a few lines:
as §1

In the next assay the test system is CP194. The method in brief:
as §1

The subject of the next assay is CP201. In a few lines:
as §1

A further assay relates to CP211. In a few lines:
as §1

The next assay deals with CP215. The method in brief: as §1
Another assay concerns CP217. In a few lines: as §1
A further assay has as its system CP203. In a few lines:
as §1

Results filed as inconclusive are left out. Activity calls are given as the source filed them. The call rests on the fitted dose curve; in most records, active means well fitted inhibition curve with a large enough effect; inconclusive means small, poorly fitted or top-dose-only effect; inactive means flat fitted curve, though single readings scatter.
Potency means the concentration at half of the fitted maximal effect.

Take `CNC1(C)C2CCC(C2)C1(C)C` (configuration not stated): the Potency result in the assay on C2A, in the assay with CP185, in the assay with CP191, in the assay with CP192, in the assay on CP194 and in the assay on CP201 was “inactive” in each case. The Potency entry in the assay on CP211, in the assay on CP215 and in the assay on CP217 was “inactive” throughout.

Turning to `CC(=O)Oc1cc(C(C)C)c(OCCN(C)C)cc1C`, the Potency entry in the assay on C2A, in the assay with CP185, with CP191, in the assay with CP192, in the assay on CP194 and with CP201 was “inactive” in each case. Further, the Potency entry in the assay on CP203, in the assay on CP211 and with CP217 was “inactive” throughout.

With `CSc1ccc(C(=O)c2[nH]c(=O)[nH]c2C)cc1`, the Potency entry in the assay with C2A, in the assay with CP185, in the assay with CP191, with CP192, in the assay on CP194 and in the assay with CP201 was “inactive” throughout. The Potency entry in the assay on CP211, in the assay with CP215 and in the assay on CP217 was “inactive” throughout.

Turning to `NC(=O)N1c2ccccc2C=Cc2ccccc21`, the Potency result in the assay on C2A, with CP185, in the assay with CP191, in the assay on CP192, in the assay with CP194 and in the assay with CP201 was “inactive” throughout. For the same compound, the Potency result with CP215 and in the assay with CP217 was “inactive” each time.

`OCCN1CCN(CCCN2c3ccccc3C=Cc3ccccc32)CC1`: the Potency was 11.2 µM (active) in the assay with C2A; 12.6 µM (active) in the assay with CP185; 4.47 µM (active) in the assay with CP191; 10.7 µM (active) in the assay on CP192; 7.57 µM (active) in the assay with CP194; 12 µM (active) with CP211. Moreover, the Potency in the assay with CP215 is 8.49 µM (active); in the assay on CP217 it was 7.08 µM (active).

For the compound `NC(=O)c1ncn([C@@H]2O[C@H](CO)[C@@H](O)[C@H]2O)c1O`, the Potency result in the assay with C2A, in the assay on CP185, with CP191, in the assay with CP192, in the assay on CP194 and with CP201 was “inactive” each time. The Potency entry with CP211, in the assay with CP215 and in the assay on CP217 was “inactive” in each case.

Take `CC(N=C(NC#N)Nc1ccncc1)C(C)(C)C` (configuration not stated): the Potency entry with C2A, with CP185, in the assay with CP191, in the assay with CP192, with CP194 and with CP201 was “inactive” throughout. Also, the Potency entry in the assay with CP211, in the assay with CP215 and in the assay on CP217 was “inactive” each time.

For the compound `Cc1ccc(Cl)c(Nc2ccccc2C(=O)O)c1Cl`, the Potency result in the assay with C2A, with CP185, in the assay with CP191, in the assay with CP192, with CP194 and in the assay with CP201 was “inactive” throughout. Moreover, the Potency entry in the assay with CP211, with CP215 and with CP217 was “inactive” throughout.

In the case of `CC(C)(Oc1ccc(CCNC(=O)c2ccc(Cl)cc2)cc1)C(=O)O`, the Potency entry with C2A, in the assay on CP185, in the assay with CP191, with CP192, with CP194 and in the assay on CP201 was “inactive” throughout. For the same compound, the Potency result in the assay with CP211, with CP215 and in the assay with CP217 was “inactive” in each case.

`COc1ccc(CN(CCN(C)C)c2ccccn2)cc1`: the Potency result with C2A, with CP185, in the assay on CP191, in the assay with CP192, in the assay with CP201 and in the assay with CP211 was “inactive” throughout. In addition, the Potency result with CP215 and in the assay with CP217 was “inactive” throughout.

Turning to `NS(=O)(=O)c1cc2c(cc1Cl)NC(C1CC3C=CC1C3)NS2(=O)=O` (configuration not stated), the Potency result in the assay with C2A, in the assay on CP185, in the assay with CP191, in the assay with CP192, with CP194 and with CP201 was “inactive” in each case. Further, the Potency result in the assay on CP211, in the assay on CP215 and in the assay on CP217 was “inactive” throughout.

As for `CCN(CC)CC(=O)Nc1c(C)cccc1C`, the Potency result in the assay on C2A, with CP185, in the assay with CP191, in the assay with CP192, in the assay with CP194 and in the assay on CP201 was “inactive” in each case. Further, the Potency entry in the assay with CP211, in the assay with CP215 and with CP217 was “inactive” each time.

Take `CCn1cc(C(=O)O)c(=O)c2cc3c(cc21)OCO3`: the Potency entry in the assay with C2A, in the assay with CP185, with CP191, with CP192, in the assay with CP194 and with CP201 was “inactive” each time. In addition, the Potency result in the assay with CP211, in the assay on CP215 and with CP217 was “inactive” in each case.

Take `CN(C)C(=O)Oc1ccc[n+](C)c1`: the Potency entry with C2A, in the assay on CP185, in the assay with CP191, in the assay on CP192, in the assay on CP194 and with CP201 was “inactive” throughout. Besides, the Potency entry in the assay with CP211, in the assay on CP215 and in the assay with CP217 was “inactive” throughout.

For the compound `COc1cc2c(cc1OC)-c1cc(=Nc3c(C)cc(C)cc3C)n(C)c(=O)n1CC2`, the Potency was 2.82 µM (active) with C2A; 5.62 µM (active) with CP185; 3.98 µM (active) in the assay with CP191; 9.53 µM (active) in the assay on CP192; 4.78 µM (active) in the assay on CP194; 4.26 µM (active) in the assay with CP201. Also, the values for the Potency in the assay on CP215 and in the assay with CP217 were 5.36 µM (active) and 3.55 µM (active), respectively.

Take `CN(C)CCOC(=O)COc1ccc(Cl)cc1`: the Potency result in the assay on C2A, in the assay on CP185, in the assay with CP191, in the assay on CP192, in the assay with CP201 and in the assay on CP211 was “inactive” each time. For the same compound, the Potency result in the assay on CP215 and with CP217 was “inactive” throughout.

Regarding `CCN1CCC[C@H]1CNC(=O)c1c(O)c(Cl)cc(Cl)c1OC`, the Potency entry with C2A, with CP185, in the assay with CP191, with CP192, in the assay with CP194 and in the assay on CP201 was “inactive” in each case. In addition, the Potency entry with CP211, with CP215 and in the assay on CP217 was “inactive” each time.

For the compound `NC(Cc1ccc(Cl)cc1)C(=O)O` (configuration not stated), the Potency result in the assay with C2A, in the assay with CP185, with CP191, with CP192, in the assay on CP194 and with CP201 was “inactive” each time. The Potency entry with CP211, in the assay with CP215 and with CP217 was “inactive” throughout.

Take `NC/C=C/C(=O)O`: the Potency result in the assay on C2A, in the assay on CP185, in the assay on CP191, in the assay on CP192, in the assay with CP194 and in the assay with CP201 was “inactive” each time. The Potency result in the assay with CP211, in the assay with CP215 and with CP217 was “inactive” throughout.

In the case of `NC(=Nc1ccccc1)Nc1ccccc1`, the Potency result with C2A, with CP185, in the assay on CP191, in the assay on CP192, in the assay on CP194 and in the assay with CP201 was “inactive” throughout. Further, the Potency result in the assay with CP211, in the assay with CP215 and with CP217 was “inactive” in each case.

As for `Cc1nc2c([nH]1)c(=O)n(C)c(=O)n2Cc1ccco1`, the Potency entry in the assay with C2A, in the assay with CP185, with CP191, in the assay on CP192, in the assay with CP194 and in the assay on CP201 was “inactive” each time. The Potency entry in the assay with CP211, in the assay on CP215 and with CP217 was “inactive” in each case.

On to `O=C(O)CCCCCCCC(=O)O`, for which the Potency result with C2A, in the assay on CP185, with CP191, with CP192, with CP194 and with CP201 was “inactive” each time. Further, the Potency entry with CP211, in the assay on CP215 and in the assay on CP217 was “inactive” each time.

Regarding `CCCN(CCC)CCc1cccc2c1CC(=O)N2`, the Potency result with C2A, with CP185, with CP191, in the assay on CP192, in the assay with CP194 and with CP201 was “inactive” in each case. The Potency result in the assay on CP211, in the assay on CP215 and with CP217 was “inactive” each time.

Values taken from PubChem BioAssay (NCATS).
